This is a sample that favours compounds with a hit; in the whole collection about 2.7% have one here.
PAFAH1B2 FP inh: blocks human PAF acetylhydrolase 1b catalytic subunit 2; P68402; recombinant PAFAH1B2, FP-rhodamine activity probe, fluorescence polarization; inhibition, % at 3.39 µM; 340,000 tested, 1.2% active; AID 492953;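 active = inhibition above the mean of all tested compounds plus 3 SD, cut at about 24% in these data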;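 note: 0% = enzyme with DMSO and 100% = wells lacking PAFAH1B2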
PAFAH1B3 inh: blocks human PAF acetylhydrolase 1B catalytic subunit 3 | 340,000 tested, 0.28% active | inhibition, % at 3.39 µM | Q15102 | AID 492972 | recombinant PAFAH1B3, FP-rhodamine probe, fluorescence polarization;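 active = inhibition above the screen-wide average of all tested compounds plus 3 SD, cut at about 25% in these data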;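 note: 0% = enzyme with DMSO only and 100% = wells lacking PAFAH1B3 protein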
Target sequence (Q15102 whole entry, looked up): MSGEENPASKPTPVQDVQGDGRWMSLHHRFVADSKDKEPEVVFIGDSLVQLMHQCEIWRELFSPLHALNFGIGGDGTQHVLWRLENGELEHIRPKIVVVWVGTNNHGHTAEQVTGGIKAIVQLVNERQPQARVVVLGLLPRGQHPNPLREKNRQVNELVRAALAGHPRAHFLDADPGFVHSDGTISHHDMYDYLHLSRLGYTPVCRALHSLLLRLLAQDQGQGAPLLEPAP
PAFAH2 inh: PAFAH2 (human) inhibition; recombinant PAFAH2, FP-rhodamine activity probe, fluorescence polarization; inhibition, % at 3.39 µM; 340,000 tested, 0.99% active; AID 492956;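 active = inhibition above the mean over all tested compounds plus 3 SD, cut at about 30% in these data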;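 note: inhibitors block probe labeling of enzyme so polarization drops; 0% = enzyme with DMSO and 100% = wells lacking PAFAH2 protein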
TCR CD3 inh: human TCR-CD3 binding inhibition; AID 651800; TAMRA-labeled TCR probe fluorescence, biochemical; inhibition, % at 9.4 µM; 360,000 tested, 0.37% active; in the data active = inhibition above about 19%;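 note: recombinant mutant TCR 2C K166C tagged with TAMRA read by polarization; 0% = receptor in buffer alone and 100% = receptor with positive control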
pPAFAH inh: pPAFAH (human) enzyme inhibition; AID 463082; Q13093; inhibition, % at 3.39 µM; 330,000 tested, 1.5% active; recombinant pPAFAH, FP-rhodamine probe fluorescence polarization;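 active = inhibition above the mean inhibition across the screen plus 3 SD, cut at about 25% in these data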;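 note: inhibitors block binding of the rhodamine activity-based probe so polarization drops; 0% = enzyme with DMSO and 100% = wells lacking pPAFAH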
Target sequence (Q13093 whole entry, looked up): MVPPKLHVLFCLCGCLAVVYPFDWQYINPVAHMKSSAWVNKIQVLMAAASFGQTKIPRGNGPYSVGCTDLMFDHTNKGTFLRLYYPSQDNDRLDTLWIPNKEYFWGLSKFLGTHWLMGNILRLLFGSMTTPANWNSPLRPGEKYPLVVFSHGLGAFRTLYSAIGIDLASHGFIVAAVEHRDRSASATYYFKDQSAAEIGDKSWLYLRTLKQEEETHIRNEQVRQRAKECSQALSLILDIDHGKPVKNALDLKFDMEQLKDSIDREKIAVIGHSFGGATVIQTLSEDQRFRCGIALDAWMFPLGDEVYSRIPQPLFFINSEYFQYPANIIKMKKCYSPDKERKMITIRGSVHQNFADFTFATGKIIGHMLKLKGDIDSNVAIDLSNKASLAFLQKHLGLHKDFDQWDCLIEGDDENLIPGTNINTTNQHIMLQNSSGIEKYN
Active calls of the source: *.

Results for CC(C)CNc1cccc2c1S(=O)(=O)N[C@@H](CC(C)C)CO2 ?
TCR CD3 inh: 7.6

What do the screens show for `O=C(CN1C(=O)S/C(=C\c2ccc(Cl)cc2)C1=O)NC1C=CS(=O)(=O)C1` (stereo not given)?
PAFAH1B2 FP inh: 0.4; PAFAH1B3 inh: 5.9; PAFAH2 inh: 7.9; TCR CD3 inh: -4.0; pPAFAH inh: 5.5

How did Cn1cnc(S(=O)(=O)N2CCN(c3ccc(Cl)cc3)CC2)c1 do in these assays?
PAFAH1B2 FP inh: 28.4*; PAFAH1B3 inh: 13.4; PAFAH2 inh: 1.5; TCR CD3 inh: 5.6; pPAFAH inh: -0.5

What do the screens show for `Cc1nnc(NC(=O)CSc2nnc(CC(=O)Nc3ccccc3Cl)n2C)s1`?
PAFAH1B2 FP inh: -2.9; PAFAH1B3 inh: 7.0; PAFAH2 inh: -4.7; TCR CD3 inh: -4.3; pPAFAH inh: -2.0

How did CN1CC=C2C(C#N)=C(N)C(C#N)(C#N)[C@H](c3ccoc3)[C@H]2C1 do in these assays?
PAFAH1B2 FP inh: 13.6; PAFAH1B3 inh: 20.4; PAFAH2 inh: 28.4; pPAFAH inh: 32.0*

Results for S=c1[nH]cnc2sc(-c3ccccc3)cc12 ?
PAFAH1B2 FP inh: 45.9*; PAFAH1B3 inh: -5.7; PAFAH2 inh: 1.4; TCR CD3 inh: 2.5; pPAFAH inh: 2.1

What do the screens show for `CCCN1CCN(C(=O)c2ccc3nc(CC)c(CC)nc3c2)CC1`?
PAFAH1B2 FP inh: 0.2; PAFAH1B3 inh: 2.1; PAFAH2 inh: -1.2; TCR CD3 inh: -4.7; pPAFAH inh: 3.9

How did O=C1ON=C(c2ccc([N+](=O)[O-])cc2)/C1=C/c1ccccc1O do in these assays?
PAFAH1B2 FP inh: 13.4; PAFAH1B3 inh: 12.2; PAFAH2 inh: 8.2; TCR CD3 inh: -1.3

Results for C[C@]12Cc3ccccc3C1CC1=N[C@@H](c3ccccn3)O[C@@]13C[C@@H]2C(=O)N3C1CCN(Cc2ccccc2)CC1 (stereo not given in full) ?
TCR CD3 inh: 1.6

How did O=C(CSc1nnnn1-c1ccc(F)cc1)c1ccc(O)c(O)c1 do in these assays?
PAFAH1B2 FP inh: 9.0; PAFAH1B3 inh: 4.1; PAFAH2 inh: 19.5; TCR CD3 inh: 5.8; pPAFAH inh: 31.2*

How did Cc1ccc(C)c(OCCC(=O)OCC(=O)NC2CCCC2)c1 do in these assays?
PAFAH1B2 FP inh: 2.4; PAFAH1B3 inh: -0.4; PAFAH2 inh: 4.8; TCR CD3 inh: -7.2; pPAFAH inh: 21.3

How did COc1cc(NC(=O)CN2CCN(S(=O)(=O)/C=C/c3ccccc3)CC2)cc(OC)c1OC do in these assays?
PAFAH1B2 FP inh: -2.7; PAFAH1B3 inh: 5.4; PAFAH2 inh: -1.9; TCR CD3 inh: 0.5; pPAFAH inh: 3.6

What do the screens show for `CC(=O)c1ccc(-c2cccc([C@H]3[C@@H]4C=CC[C@@H](C)[C@@H]4C(=O)N3Cc3ccccc3)c2)cc1`?
PAFAH1B2 FP inh: 1.6; PAFAH1B3 inh: 1.5; PAFAH2 inh: -0.6; TCR CD3 inh: -4.4; pPAFAH inh: 0.9

How did COc1ccc(NS(=O)(=O)c2ccc(OC)c(N(C)S(=O)(=O)c3ccc(Cl)cc3)c2)cc1 do in these assays?
PAFAH1B2 FP inh: 0.5; PAFAH1B3 inh: -4.5; PAFAH2 inh: -1.9; TCR CD3 inh: -5.7; pPAFAH inh: 28.0*

What do the screens show for `O=C(CCn1nnc2ccccc21)NNC(=O)C1CCCCC1`?
PAFAH1B2 FP inh: 0.9; PAFAH1B3 inh: 3.6; PAFAH2 inh: -1.2; TCR CD3 inh: -2.8; pPAFAH inh: 25.4*

What do the screens show for `COc1ccc(Cn2nnnc2CN(Cc2cc3cc(C)ccc3[nH]c2=O)C2CCCC2)cc1`?
PAFAH1B2 FP inh: 25.8*; PAFAH1B3 inh: 3.4; PAFAH2 inh: 3.7; TCR CD3 inh: -1.6; pPAFAH inh: 1.8

What do the screens show for `CSc1ccccc1NC(=O)COC(=O)c1ccc(-n2nc(C)cc2C)cc1`?
PAFAH1B2 FP inh: 5.2; PAFAH1B3 inh: 7.4; PAFAH2 inh: 58.8*; TCR CD3 inh: 13.0; pPAFAH inh: 25.3*

What do the screens show for `CCOC(=O)C1CCN(c2cc3c(cc2NC(=O)c2ccccc2OCC)n(C)c(=O)n3C)CC1`?
PAFAH1B2 FP inh: 6.8; PAFAH1B3 inh: 4.7; PAFAH2 inh: 12.6; TCR CD3 inh: 1.6; pPAFAH inh: 31.2*

How did CN1CCCCC(NC(=O)CSc2ccccc2)C1=O (stereo not given) do in these assays?
TCR CD3 inh: 1.3

How did CC1=CC(=O)c2c(O)ccc(O)c2C1=O do in these assays?
pPAFAH inh: 69.5*

What do the screens show for `O=C(N1CCOCC1)N1CCN(S(=O)(=O)c2ccc(Cl)cc2)CC1`?
PAFAH1B2 FP inh: 24.9*; PAFAH1B3 inh: 10.2; PAFAH2 inh: 4.0; TCR CD3 inh: -4.7; pPAFAH inh: 2.8

Results for CN=c1scc(C)n1/N=C/c1cc(Br)c(O)c(OC)c1 ?
PAFAH1B2 FP inh: -0.7; PAFAH1B3 inh: 11.7; PAFAH2 inh: 2.8; TCR CD3 inh: 4.7; pPAFAH inh: 6.5

What do the screens show for `COC(=O)C1=C(C)N(Cc2cccc(C(F)(F)F)c2)C(=NCc2cc(OC)c(OC)c(OC)c2)NC1c1ccc(Cl)cc1` (stereo not given)?
TCR CD3 inh: 17.6

Results for Cc1ccc(C(=O)N/N=C/c2c(O)ccc3ccccc23)cn1 ?
PAFAH1B2 FP inh: 18.9; PAFAH1B3 inh: 25.1; PAFAH2 inh: 7.4; TCR CD3 inh: 14.9; pPAFAH inh: 31.1*

What do the screens show for `COc1cc(OC)cc(-c2nc3cc(C)ccc3o2)c1`?
PAFAH1B2 FP inh: 1.8; PAFAH1B3 inh: 8.1; PAFAH2 inh: -8.3; TCR CD3 inh: -1.2; pPAFAH inh: -0.8

How did O=C(NCC(c1ccco1)N1CCCC1)c1ccc(S(=O)(=O)Nc2ccc(F)cc2)cc1 (stereo not given) do in these assays?
PAFAH1B2 FP inh: 3.7; PAFAH1B3 inh: 8.4; PAFAH2 inh: 1.8; TCR CD3 inh: -13.3; pPAFAH inh: 28.5*

What do the screens show for `Cc1cc(C)c(NC(=O)CNC(=O)COC(=O)/C=C/c2cccs2)c(C)c1`?
PAFAH1B2 FP inh: 5.2; PAFAH1B3 inh: 8.0; PAFAH2 inh: 8.1; TCR CD3 inh: 0.1; pPAFAH inh: 26.8*

Results for O=[N+]([O-])c1ccc(Nc2ccccc2)c2nonc12 ?
PAFAH1B2 FP inh: 6.3; PAFAH1B3 inh: 14.2; PAFAH2 inh: -2.0; TCR CD3 inh: -7.8; pPAFAH inh: 11.1

What do the screens show for `CN(C)c1nc(OCCNC(=O)Nc2ccc(Cl)cc2)nc(N(C)C)n1`?
PAFAH1B2 FP inh: 4.0; PAFAH1B3 inh: 6.7; PAFAH2 inh: -1.9; TCR CD3 inh: 1.6; pPAFAH inh: 25.5*

What do the screens show for `CC1=C(C(=O)OCC(Br)(Br)Br)C(c2cccc([N+](=O)[O-])c2)NC(=O)N1CCCC(=O)O` (stereo not given)?
PAFAH1B2 FP inh: 92.0*; PAFAH1B3 inh: -7.0; PAFAH2 inh: -1.6; TCR CD3 inh: -5.5; pPAFAH inh: -3.1

How did C[C@@H]1O[C@@H](O[C@H]2[C@H](O)[C@@H](O)[C@H](Oc3c(-c4ccc(O)c(O)c4)oc4cc(O)cc(O)c4c3=O)O[C@@H]2CO)[C@H](O)[C@H](O)[C@H]1O do in these assays?
PAFAH1B2 FP inh: 2.3; PAFAH1B3 inh: 9.3; PAFAH2 inh: -2.3; TCR CD3 inh: 0.1; pPAFAH inh: 0.7

Results for COc1ccc(-c2cc(-c3ccccc3)nc(-c3ccc4c(c3)NC(=O)CO4)c2)cc1 ?
PAFAH1B2 FP inh: 2.7; PAFAH1B3 inh: 1.8; PAFAH2 inh: -7.9; TCR CD3 inh: 5.4; pPAFAH inh: 3.3

Results for COCCCNC(=O)C[C@H]1C[C@@]2(C(=O)OC)C(=C[C@H](C(C)(C)C)O[C@@H]2C)N(CCC2=CCCCC2)C1=O ?
TCR CD3 inh: 0.5
